Laboratory results from PubChem BioAssay (NCI).
About 79,000 compounds went through this panel and 15% of them were active in at least one assay; those are over-represented in the sample as a whole. Unmarked numbers belong to inactive results. Activity calls are given as the source filed them. Rule as the data show it: active = growth inhibition above about 70%; inactive = the rest.

Columns and labels:
[1] = NCI Yeast Anticancer Drug Screen. Data for the rad50 strain (AID 155);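 also: 0% = growth of vehicle-only cultures of the same strain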; conditions: S. cerevisiae rad50 strain growth inhibition; at 50.0 µM; hits give high values
Outline: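 Vehicle-treated cultures provide the reference for the growth inhibition reported for compound-exposed, repair-deficient yeast.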

[2] = NCI Yeast Anticancer Drug Screen. Data for the mec2-1 strain (AID 157); conditions: S. cerevisiae mec2-1 strain, at 50.0 µM, hits give high values
Outline: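 Test agents were screened against the mec2-1 yeast strain, with defined DNA repair or cell cycle alteration. Growth was scored as inhibition against vehicle-only controls.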

[3] = NCI Yeast Anticancer Drug Screen. Data for the sgs1 mgt1 strain (AID 161);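 also: 0% = growth of cultures given vehicle only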; conditions: S. cerevisiae sgs1 mgt1 strain, at 50.0 µM, hits give high values
Outline: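 Read-out: growth inhibition vs vehicle controls. Cells: mutant yeast strain deficient in DNA damage repair.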

[4] = NCI Yeast Anticancer Drug Screen. Data for the cln2 rad14 strain (AID 165);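 also: 0% = growth equal to vehicle treated cultures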; conditions: S. cerevisiae cln2 rad14 strain, at 50.0 µM, hits give high values
Outline: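 Growth of compound-exposed yeast (cln2 rad14 genotype) measured and expressed as inhibition relative to vehicle.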

[5] = NCI Yeast Anticancer Drug Screen. Data for the bub3 strain (AID 167); conditions: S. cerevisiae bub3 mutant strain, at 50.0 µM, hits give high values
Outline: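 Mutant yeast screening strain plus compound; vehicle-treated cultures serve as the 0% inhibition reference.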

[6] = NCI Yeast Anticancer Drug Screen. Data for the mlh1 rad18 strain (AID 175); conditions: S. cerevisiae mlh1 rad18 strain growth inhibition; at 50.0 µM; hits give high values
Outline: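 In this whole-cell yeast screen, a strain with altered DNA damage repair is challenged with compound, and its growth is measured against matched vehicle-treated controls.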

| Structure (SMILES) | growth inhibition [1] | growth inhibition [2] | growth inhibition [3] | growth inhibition [4] | growth inhibition [5] | growth inhibition [6] |
| --- | --- | --- | --- | --- | --- | --- |
| COc1ccc(N=Nc2c(C)nc(N)nc2C)cc1 | 2.1% | 18% | 8.05% | -26.8% | -14.3% | 12.6% |
| COc1ccc(C(=O)C2CC(=O)NC2=O)cc1 (centres undefined) | -11.6% | -5.95% | -1.8% | -38.5% | -0.7% | -0.4% |
| CC(NC(=O)C(CC(=O)OCc1ccccc1)NC(=O)OCc1ccccc1)c1ccccc1 (centres undefined) | 9.5% | -20.5% | 9.15% | -21.6% | -17.4% | -1.3% |
| Cc1oc2cc(O)ccc2c(=O)c1-c1ccccc1Br | 9.85% | 24.9% | 17.4% | -24.6% | 15.9% | 27.4% |
| CCN(CC)Cc1cc(N=Nc2ccc3c(c2)c2ccccc2n3CC)c2ccccc2c1O | 20% | 10.9% | 11.2% | 12.6% | -5.5% | 2.25% |
| Cc1ccc(S(=O)(=O)c2ccccc2C)s1 | -9% | -32.5% | -16.4% | 11.5% | -14.6% | -12.1% |
| COc1ccc(CCNc2ncc([N+](=O)[O-])cc2N)cc1OC | 5.15% | -8.75% | -10.8% | -20.9% | 6.25% | 2.75% |
| O=c1[nH]cccc1O | 5.2% | 5.5% | -17% | 10.4% | -8.8% | 7.25% |
| Cc1nnc2sc(Cl)nn12 | 26.9% | 48.8% | 48.1% | 17.7% | 12.9% | 22.8% |
| Nc1nc(NCCCc2ccccc2)c(N)c(=O)[nH]1 | 5.1% | 16.9% | 6.55% | -3.1% | 31.6% | 7.6% |
| CCCC(N)S(=O)(=O)O (centres undefined) | -25.6% | -10.6% | -23.9% | -14.1% | 6.1% | -11.2% |
| CNC(=O)Nc1nnnc2ccccc12 | 10.1% | 1.45% | -4.05% | -10.6% | -0.15% | 13.9% |
| CCCN(CCC)c1ccc(C(=O)c2ccccc2)cc1 | -12.4% | -3% | -1% | -33.8% | 18.6% | -6% |
| C=C(C)C12CC3CC(/C(=N/O)C(C1)/C3=N\O)[C@@]2(C)O (some centres undefined) | -31.8% | -34.8% | -46% | -8.2% | -26.9% | -59% |
| CCSC(OC(C)=O)C(Nc1ccc([N+](=O)[O-])cc1[N+](=O)[O-])C(OC(C)=O)C(OC(C)=O)C(COC(C)=O)OC(C)=O (centres undefined) | 23.7% | 10.8% | 6.2% | 17.2% | -0.6% | 24.9% |
| CCCCCCCCCCCCCCCCCC(=O)NC(=O)Nc1ccc(C)cc1 | -3.9% | 17.6% | -10.1% | -17% | -9.65% | 11.2% |
| CCN(CC)CCN(CCN(CC)CC)c1ccc2ccccc2c1 | 18.9% | -12.8% | 7.3% | 5.05% | 16.2% | 32.5% |
| CC(=O)C1=C(O)C2(O)C(=O)c3c(c(C)c4ccc(C)c(O)c4c3O)CC2C(N)C1=O (centres undefined) | 9.85% | 38.1% | 14.2% | 11.7% | 19% | 4% |
| CCCN(CCC)CC(O)c1cccc2c1cc(Cl)c1ccccc12 (centres undefined) | 99.6% (active) | 99.7% (active) | 99.8% (active) | 99% (active) | 91.3% (active) | 99.7% (active) |
| c1ccc(CN2CCCCC(Sc3ccccc3)CC2)cc1 (centres undefined) | 90.2% (active) | 93.8% (active) | 92.2% (active) | 90.5% (active) | 89.7% (active) | 90.9% (active) |

| Structure (SMILES) | growth inhibition [1] | growth inhibition [2] | growth inhibition [3] | growth inhibition [4] | growth inhibition [5] | growth inhibition [6] |
| --- | --- | --- | --- | --- | --- | --- |
| OCc1c(CO)c(Br)c2ccccc2c1Br | 11.8% | 3.75% | 35% | -6.45% | 4.9% | -6.2% |
| O=C(O)c1nnn(Cc2ccccc2)c1C(=O)O | 7.75% | -6% | -17.6% | 2.35% | 15.8% | 20% |
| O=C(O)C(CS(=O)(=O)O)S(=O)(=O)O (centres undefined) | -10.3% | -18.2% | -1.9% | -7.15% | 3.15% | -10.5% |
| CC(C)(C)N[P+](Cc1ccc(C[P+](NC(C)(C)C)(NC(C)(C)C)c2ccccc2)cc1)(NC(C)(C)C)c1ccccc1 | -3.05% | -10.1% | -0.9% | -13.5% | -2.1% | 5.45% |
| Nc1ccccc1S(=O)O | -4% | 8.55% | 14.9% | 7.7% | -25.9% | 13.1% |
| Cc1nnc2n1N=C(c1ccccc1)C(c1ccccc1)S2 (centres undefined) | 31.8% | 29.9% | 33.5% | 25.9% | 57.4% | 40.3% |
| Nc1c(Cl)cc(C(=O)NC2CC2)cc1Cl | -13.1% | -27.8% | -11.2% | -4.8% | -26.6% | -24.9% |
| CCCOC(=O)/C=C/c1ccc(OC)cc1 | -10.7% | -18.9% | -16.1% | -12.2% | -14.4% | -27.4% |
| CCOC(=O)OC1C(OC)OC2COC(c3ccccc3)OC2C1OC(=O)OCC (centres undefined) | -1.4% | -13.3% | -20% | -15.7% | -2.25% | 11.4% |
| C/C(CC(O)(C(F)(F)F)C(F)(F)F)=N\NC(N)=O | -38.5% | -44.5% | -22.5% | -1.45% | -5.35% | -15.8% |
| C=C(C)COc1ccc(C)cc1Br | -4.05% | -4.05% | 0% | -51.8% | 7.1% | -13% |
| Cc1nn2c(-c3ccccc3)cnnc2c1-c1ccccc1 | -19.4% | -21.1% | -12.8% | -26.1% | 6.75% | -10.8% |
| COc1ccc(-c2cc(C(=O)O)c3cc4ccccc4cc3n2)cc1Br | 8.6% | -15.9% | 13.7% | 24.3% | 2.95% | 10.9% |
| CN(C)c1ccc(/C=C/c2ccc(/C=C/c3ccc(N(C)C)cc3)cc2)cc1 | -15.1% | -9.9% | 5% | 10.2% | -11.4% | 20.8% |
| CCCCNc1c(C(=O)N2CCCCC2)cnc2c1cnn2CC | -3.15% | 1.8% | 26.2% | -13.9% | 46.8% | 1.05% |
| C/C(=N\O)C1(C)CC=CCC1C(=O)O (centres undefined) | -4.8% | 4.5% | 2.8% | 19.2% | -11.3% | 1.4% |
| O=C(OCc1ccc([N+](=O)[O-])cc1)N1c2ccccc2[C@@]23O[C@]24CCC[C@H]3C#C/C=C\C#C[C@H]14 | 22.1% | 25.2% | 2.45% | -13.6% | 9.85% | -32.6% |
| O=C1C(c2ccccc2Cl)[C@H]2CC=C[C@H]2N1O (some centres undefined) | -26.1% | -39.2% | -8.4% | 6.65% | -21.6% | -5.35% |
| O=C(NC(=O)c1c(F)cccc1F)Nc1ccc(Cl)nc1 | 8.75% | 5.95% | -0.2% | 2.3% | 21.9% | 10.1% |
